# Measured values from article PMC7862700, “An all-to-all approach to the identification of sequence-specific readers for epigenetic DNA modifications on cytosine”.
# Key:
# Assay in all cases: DAPPL (digital affinity profiling via proximity ligation, sequencing); 10 mM Tris-HCl pH 7.5, 50 mM NaCl, 1 mM DTT, 4% glycerol, room temperature, 30 min; GST-TFs on glutathione beads, 16-mer random dsDNA library, 0.1% formaldehyde crosslink after washing; high values mean tight binding
# FLI1 = biological target: T1, FLI1 (Homo sapiens, UniProt Q01543 1-452); details: protein: recombinant; tags: N-terminal GST; dsDNA, one strand shown
# T1 sequence: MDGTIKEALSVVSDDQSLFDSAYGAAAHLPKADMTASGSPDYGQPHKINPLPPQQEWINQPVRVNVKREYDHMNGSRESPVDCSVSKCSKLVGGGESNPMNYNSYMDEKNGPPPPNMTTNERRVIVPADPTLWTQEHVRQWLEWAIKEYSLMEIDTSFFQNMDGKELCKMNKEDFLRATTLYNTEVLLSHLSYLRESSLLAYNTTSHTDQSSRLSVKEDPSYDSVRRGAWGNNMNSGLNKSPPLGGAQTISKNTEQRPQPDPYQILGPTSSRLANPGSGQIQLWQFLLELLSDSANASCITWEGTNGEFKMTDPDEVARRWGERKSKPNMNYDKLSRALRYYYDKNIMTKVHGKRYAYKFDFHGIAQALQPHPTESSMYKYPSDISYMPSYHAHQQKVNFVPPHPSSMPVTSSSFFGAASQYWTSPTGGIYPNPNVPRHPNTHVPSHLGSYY
# How it was run: (§1)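 The binding signal reported is, for every hexamer, its read frequency for a factor over its read frequency for the tag-only sample. Reads came from pools of yeast-expressed, GST-fused human transcription factors on glutathione beads, barcoded with DNA and mixed with that sample, which were incubated with 200 nmole of a random double-stranded 16-mer DNA library in Tris/NaCl/DTT/glycerol buffer at room temperature for 30 min. After washing, the pools were crosslinked with 0.1% formaldehyde, proximity-ligated with BsaI/T4 ligase for 1 h at 37 °C, PCR-amplified and sequenced on an Illumina NextSeq500.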
# ELK1 = biological target: T2, ELK1 (Homo sapiens, UniProt P19419 1-428); details: protein: recombinant; tags: N-terminal GST; dsDNA, one strand shown
# T2 sequence: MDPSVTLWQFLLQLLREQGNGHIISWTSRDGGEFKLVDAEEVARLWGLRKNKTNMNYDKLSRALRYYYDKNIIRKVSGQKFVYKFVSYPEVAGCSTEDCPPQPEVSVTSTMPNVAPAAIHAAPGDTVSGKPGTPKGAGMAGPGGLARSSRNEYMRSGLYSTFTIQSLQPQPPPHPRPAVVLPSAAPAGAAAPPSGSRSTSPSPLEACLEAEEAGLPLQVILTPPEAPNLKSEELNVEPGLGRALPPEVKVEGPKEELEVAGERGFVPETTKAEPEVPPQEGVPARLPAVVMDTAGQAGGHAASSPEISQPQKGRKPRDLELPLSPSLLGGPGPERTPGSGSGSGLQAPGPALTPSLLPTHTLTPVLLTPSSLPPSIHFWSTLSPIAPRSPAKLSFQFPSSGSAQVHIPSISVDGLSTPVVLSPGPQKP
# How it was run: as §1
# GABPA = biological target: T3, GABPA (Homo sapiens, UniProt Q06546 1-454); details: protein: recombinant; tags: N-terminal GST; dsDNA, one strand shown
# T3 sequence: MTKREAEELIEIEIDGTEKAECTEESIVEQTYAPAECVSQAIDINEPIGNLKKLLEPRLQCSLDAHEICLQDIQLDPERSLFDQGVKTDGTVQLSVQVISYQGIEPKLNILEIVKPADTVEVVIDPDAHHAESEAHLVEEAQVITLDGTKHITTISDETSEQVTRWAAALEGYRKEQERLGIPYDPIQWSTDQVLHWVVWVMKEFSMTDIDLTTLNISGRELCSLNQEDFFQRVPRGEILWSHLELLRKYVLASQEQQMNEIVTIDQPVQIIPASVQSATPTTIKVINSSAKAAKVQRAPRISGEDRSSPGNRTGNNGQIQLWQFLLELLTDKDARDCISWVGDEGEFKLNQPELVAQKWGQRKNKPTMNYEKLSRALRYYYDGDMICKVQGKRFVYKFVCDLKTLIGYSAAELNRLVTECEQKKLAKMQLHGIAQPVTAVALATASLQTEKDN
# How it was run: as §1
# ERG = biological target: T4, ERG (Homo sapiens, UniProt P11308 1-479); details: protein: recombinant; tags: N-terminal GST; dsDNA, one strand shown
# T4 sequence: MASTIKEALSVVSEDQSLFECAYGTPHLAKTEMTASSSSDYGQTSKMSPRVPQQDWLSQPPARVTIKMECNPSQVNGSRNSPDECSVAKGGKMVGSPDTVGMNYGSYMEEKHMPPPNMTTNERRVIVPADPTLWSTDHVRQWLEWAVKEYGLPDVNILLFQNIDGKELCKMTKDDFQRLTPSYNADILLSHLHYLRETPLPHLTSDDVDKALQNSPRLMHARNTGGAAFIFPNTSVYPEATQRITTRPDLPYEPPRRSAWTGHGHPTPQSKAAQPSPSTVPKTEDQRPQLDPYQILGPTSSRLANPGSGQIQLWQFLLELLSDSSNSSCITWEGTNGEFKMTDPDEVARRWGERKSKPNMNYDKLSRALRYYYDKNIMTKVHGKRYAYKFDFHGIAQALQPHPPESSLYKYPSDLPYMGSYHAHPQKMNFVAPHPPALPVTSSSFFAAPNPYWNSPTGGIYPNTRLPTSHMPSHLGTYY
# How it was run: as §1
# ELF1 = ELF1 (Homo sapiens, UniProt P32519 1-619); details: protein: recombinant; tags: N-terminal GST; dsDNA, one strand shown
# Sequence of ELF1 (P32519 whole entry): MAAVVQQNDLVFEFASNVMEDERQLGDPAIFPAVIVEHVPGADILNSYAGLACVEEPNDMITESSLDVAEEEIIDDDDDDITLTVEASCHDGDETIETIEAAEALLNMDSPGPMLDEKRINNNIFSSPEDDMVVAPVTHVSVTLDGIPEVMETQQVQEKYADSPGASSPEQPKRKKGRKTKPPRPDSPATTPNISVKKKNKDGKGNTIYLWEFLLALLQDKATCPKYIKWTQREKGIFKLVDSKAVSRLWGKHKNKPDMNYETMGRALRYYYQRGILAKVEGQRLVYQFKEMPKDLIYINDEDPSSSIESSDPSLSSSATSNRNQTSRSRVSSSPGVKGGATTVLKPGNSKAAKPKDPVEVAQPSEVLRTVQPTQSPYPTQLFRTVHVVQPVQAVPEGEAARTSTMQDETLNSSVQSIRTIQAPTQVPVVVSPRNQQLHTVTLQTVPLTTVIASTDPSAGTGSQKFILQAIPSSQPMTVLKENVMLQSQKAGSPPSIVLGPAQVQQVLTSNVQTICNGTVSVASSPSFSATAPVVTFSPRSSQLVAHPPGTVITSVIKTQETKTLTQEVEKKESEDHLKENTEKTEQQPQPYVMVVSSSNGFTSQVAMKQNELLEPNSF
# How it was run: as §1
# EHF = biological target: T5, EHF (Homo sapiens, UniProt Q9NZC4 1-300); details: protein: recombinant; tags: N-terminal GST; dsDNA, one strand shown
# T5 sequence: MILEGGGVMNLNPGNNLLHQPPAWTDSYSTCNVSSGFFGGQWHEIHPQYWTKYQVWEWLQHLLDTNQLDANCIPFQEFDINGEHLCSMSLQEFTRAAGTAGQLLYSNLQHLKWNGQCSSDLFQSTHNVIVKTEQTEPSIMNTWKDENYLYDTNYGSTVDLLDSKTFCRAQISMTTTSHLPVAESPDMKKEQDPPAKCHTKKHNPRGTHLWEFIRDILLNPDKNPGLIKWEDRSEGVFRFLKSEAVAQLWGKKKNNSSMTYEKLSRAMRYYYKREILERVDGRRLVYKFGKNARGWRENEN
# How it was run: as §1
# SPI1 = SPI1 (Homo sapiens, UniProt P17947 1-270); details: protein: recombinant; tags: N-terminal GST; dsDNA, one strand shown
# How it was run: as §1
# SPIB = SPIB (Homo sapiens, UniProt Q01892 1-262); details: protein: recombinant; tags: N-terminal GST; dsDNA, one strand shown
# Sequence of SPIB (Q01892 whole entry): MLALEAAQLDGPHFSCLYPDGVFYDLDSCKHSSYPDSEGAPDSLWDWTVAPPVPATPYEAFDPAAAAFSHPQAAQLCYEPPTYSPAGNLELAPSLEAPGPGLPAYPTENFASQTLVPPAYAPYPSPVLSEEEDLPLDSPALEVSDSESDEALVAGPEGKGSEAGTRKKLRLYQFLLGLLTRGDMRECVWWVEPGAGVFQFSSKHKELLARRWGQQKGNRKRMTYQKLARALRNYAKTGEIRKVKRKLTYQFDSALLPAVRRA
# How it was run: as §1
# ELK3 = biological target: T6, ELK3 (Homo sapiens, UniProt P41970 1-407); details: protein: recombinant; tags: N-terminal GST; dsDNA, one strand shown
# T6 sequence: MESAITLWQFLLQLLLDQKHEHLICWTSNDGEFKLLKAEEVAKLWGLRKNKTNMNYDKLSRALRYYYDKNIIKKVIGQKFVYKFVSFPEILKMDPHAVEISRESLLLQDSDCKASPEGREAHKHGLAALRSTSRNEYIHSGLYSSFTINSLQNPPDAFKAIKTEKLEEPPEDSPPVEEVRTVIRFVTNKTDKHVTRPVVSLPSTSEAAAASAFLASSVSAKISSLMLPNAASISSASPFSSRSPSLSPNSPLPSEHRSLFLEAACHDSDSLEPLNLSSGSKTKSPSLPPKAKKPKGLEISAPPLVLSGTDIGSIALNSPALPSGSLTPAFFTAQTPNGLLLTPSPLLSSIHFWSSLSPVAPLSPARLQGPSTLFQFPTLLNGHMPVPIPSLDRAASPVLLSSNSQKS
# How it was run: as §1
# FEV = biological target: T7, FEV (Homo sapiens, UniProt Q99581 1-238); details: protein: recombinant; tags: N-terminal GST; dsDNA, one strand shown
# T7 sequence: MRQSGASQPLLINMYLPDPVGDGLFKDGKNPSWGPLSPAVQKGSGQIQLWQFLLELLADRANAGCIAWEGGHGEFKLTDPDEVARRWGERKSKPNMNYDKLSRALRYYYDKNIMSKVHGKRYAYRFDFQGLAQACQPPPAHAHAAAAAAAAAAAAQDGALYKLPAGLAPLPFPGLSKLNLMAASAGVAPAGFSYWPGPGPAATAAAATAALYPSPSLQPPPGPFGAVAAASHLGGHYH
# How it was run: as §1
# ETV5 = ETV5 (Homo sapiens, UniProt P41161 1-510); details: protein: recombinant; tags: N-terminal GST; dsDNA, one strand shown
# Sequence of ETV5 (P41161 whole entry): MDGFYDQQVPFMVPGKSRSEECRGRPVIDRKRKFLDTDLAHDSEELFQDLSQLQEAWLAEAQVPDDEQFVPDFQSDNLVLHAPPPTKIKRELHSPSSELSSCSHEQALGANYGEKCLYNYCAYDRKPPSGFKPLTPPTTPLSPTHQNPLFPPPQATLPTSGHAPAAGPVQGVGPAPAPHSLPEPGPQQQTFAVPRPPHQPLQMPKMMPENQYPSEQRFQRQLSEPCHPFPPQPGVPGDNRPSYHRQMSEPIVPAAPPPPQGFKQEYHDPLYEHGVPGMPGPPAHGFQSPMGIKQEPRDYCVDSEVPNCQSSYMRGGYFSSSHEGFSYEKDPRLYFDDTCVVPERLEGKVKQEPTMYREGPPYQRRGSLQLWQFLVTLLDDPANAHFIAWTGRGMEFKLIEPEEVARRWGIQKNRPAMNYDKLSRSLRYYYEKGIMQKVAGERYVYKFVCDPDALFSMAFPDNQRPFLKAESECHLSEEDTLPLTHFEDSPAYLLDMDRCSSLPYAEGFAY
# How it was run: as §1
# HSF1 = HSF1 (Homo sapiens, UniProt Q00613 1-529); details: protein: recombinant; tags: N-terminal GST; chain copies: 3; dsDNA, one strand shown
# Sequence of HSF1 (Q00613 whole entry): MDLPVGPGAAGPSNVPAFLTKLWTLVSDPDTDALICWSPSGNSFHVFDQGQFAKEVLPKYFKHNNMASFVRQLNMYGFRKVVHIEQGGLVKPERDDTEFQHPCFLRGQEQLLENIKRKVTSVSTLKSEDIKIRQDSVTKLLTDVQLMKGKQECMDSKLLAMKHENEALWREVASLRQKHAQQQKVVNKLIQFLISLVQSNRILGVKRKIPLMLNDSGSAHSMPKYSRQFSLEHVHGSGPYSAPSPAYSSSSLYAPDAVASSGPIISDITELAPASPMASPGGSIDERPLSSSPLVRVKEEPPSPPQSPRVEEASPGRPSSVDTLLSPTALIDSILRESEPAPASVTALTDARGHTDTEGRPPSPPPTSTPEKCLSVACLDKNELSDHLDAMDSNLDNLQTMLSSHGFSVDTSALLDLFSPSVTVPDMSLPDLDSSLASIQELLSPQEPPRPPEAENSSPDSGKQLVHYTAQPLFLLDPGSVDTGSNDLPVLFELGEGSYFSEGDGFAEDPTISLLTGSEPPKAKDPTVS
# How it was run: as §1
# SPIC = biological target: T8, SPIC (Homo sapiens, UniProt Q8N5J4 1-248); details: protein: recombinant; tags: N-terminal GST; dsDNA, one strand shown
# T8 sequence: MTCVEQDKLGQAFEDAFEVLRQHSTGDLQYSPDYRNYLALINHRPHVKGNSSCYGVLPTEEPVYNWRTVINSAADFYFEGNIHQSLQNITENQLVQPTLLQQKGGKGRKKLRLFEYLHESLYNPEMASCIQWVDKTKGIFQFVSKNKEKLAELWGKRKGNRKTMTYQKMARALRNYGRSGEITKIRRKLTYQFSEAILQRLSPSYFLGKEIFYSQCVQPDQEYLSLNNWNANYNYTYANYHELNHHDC
# How it was run: as §1
# ELF4 = ELF4 (Homo sapiens, UniProt Q99607 1-663); details: protein: recombinant; tags: N-terminal GST; dsDNA, one strand shown
# Sequence of ELF4 (Q99607 whole entry): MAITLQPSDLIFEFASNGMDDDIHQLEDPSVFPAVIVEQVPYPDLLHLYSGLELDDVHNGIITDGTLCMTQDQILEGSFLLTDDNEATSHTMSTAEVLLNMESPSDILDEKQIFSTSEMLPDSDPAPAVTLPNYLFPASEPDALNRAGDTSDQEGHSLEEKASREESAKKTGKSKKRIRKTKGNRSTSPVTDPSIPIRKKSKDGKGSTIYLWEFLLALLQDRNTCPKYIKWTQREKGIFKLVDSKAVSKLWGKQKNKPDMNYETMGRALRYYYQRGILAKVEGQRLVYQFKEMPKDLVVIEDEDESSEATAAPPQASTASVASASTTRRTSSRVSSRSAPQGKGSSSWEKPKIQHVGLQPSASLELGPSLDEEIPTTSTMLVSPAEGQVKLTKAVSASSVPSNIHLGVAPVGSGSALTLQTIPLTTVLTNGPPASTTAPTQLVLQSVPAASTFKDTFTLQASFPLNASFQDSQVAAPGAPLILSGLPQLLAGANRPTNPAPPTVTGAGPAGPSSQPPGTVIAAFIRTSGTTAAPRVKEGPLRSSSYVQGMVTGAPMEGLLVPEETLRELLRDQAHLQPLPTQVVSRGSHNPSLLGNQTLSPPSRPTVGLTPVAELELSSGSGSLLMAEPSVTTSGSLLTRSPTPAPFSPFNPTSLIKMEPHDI
# How it was run: as §1
# ELK4 = biological target: T9, ELK4 (Homo sapiens, UniProt P28324-2 1-405); details: protein: recombinant; tags: N-terminal GST; dsDNA, one strand shown
# T9 sequence: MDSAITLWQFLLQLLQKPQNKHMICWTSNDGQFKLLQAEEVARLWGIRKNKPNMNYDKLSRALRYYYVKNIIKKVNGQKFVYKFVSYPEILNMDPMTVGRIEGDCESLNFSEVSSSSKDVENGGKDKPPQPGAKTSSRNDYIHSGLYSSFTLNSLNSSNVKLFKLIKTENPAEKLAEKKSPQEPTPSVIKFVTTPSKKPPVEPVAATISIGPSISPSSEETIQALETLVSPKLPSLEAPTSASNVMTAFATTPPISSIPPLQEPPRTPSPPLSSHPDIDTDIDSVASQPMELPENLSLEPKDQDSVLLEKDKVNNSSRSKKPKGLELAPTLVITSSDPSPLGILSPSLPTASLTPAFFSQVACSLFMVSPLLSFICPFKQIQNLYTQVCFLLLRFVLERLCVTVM
# How it was run: as §1
# ETV2 = biological target: T10, ETV2 (Homo sapiens, UniProt O00321 1-342); details: protein: recombinant; tags: N-terminal GST; dsDNA, one strand shown
# T10 sequence: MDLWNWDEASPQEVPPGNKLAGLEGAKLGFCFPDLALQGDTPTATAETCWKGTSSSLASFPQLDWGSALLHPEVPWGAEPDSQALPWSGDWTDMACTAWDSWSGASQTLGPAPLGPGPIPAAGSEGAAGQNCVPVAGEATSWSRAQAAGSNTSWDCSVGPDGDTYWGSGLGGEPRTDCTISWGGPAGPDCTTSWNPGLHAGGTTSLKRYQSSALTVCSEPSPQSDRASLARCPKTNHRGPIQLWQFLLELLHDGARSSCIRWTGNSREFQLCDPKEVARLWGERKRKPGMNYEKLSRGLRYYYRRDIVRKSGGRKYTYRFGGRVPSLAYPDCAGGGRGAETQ
# How it was run: as §1
# ELF3 = biological target: T11, ELF3 (Homo sapiens, UniProt P78545 1-371); details: protein: recombinant; tags: N-terminal GST; dsDNA, one strand shown
# T11 sequence: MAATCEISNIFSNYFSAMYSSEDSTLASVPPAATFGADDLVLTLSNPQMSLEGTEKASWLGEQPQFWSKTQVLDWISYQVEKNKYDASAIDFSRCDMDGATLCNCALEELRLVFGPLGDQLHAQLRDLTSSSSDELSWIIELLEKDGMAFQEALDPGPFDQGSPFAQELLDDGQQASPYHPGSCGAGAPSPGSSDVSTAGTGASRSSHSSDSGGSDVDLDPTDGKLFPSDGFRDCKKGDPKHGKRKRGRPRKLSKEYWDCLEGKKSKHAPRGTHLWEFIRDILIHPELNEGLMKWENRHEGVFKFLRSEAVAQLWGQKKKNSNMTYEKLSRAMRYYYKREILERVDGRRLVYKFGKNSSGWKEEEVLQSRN
# How it was run: as §1
# CRX = CRX (Homo sapiens, UniProt O43186 1-299); details: protein: recombinant; tags: N-terminal GST; dsDNA, one strand shown
# Sequence of CRX (O43186 whole entry): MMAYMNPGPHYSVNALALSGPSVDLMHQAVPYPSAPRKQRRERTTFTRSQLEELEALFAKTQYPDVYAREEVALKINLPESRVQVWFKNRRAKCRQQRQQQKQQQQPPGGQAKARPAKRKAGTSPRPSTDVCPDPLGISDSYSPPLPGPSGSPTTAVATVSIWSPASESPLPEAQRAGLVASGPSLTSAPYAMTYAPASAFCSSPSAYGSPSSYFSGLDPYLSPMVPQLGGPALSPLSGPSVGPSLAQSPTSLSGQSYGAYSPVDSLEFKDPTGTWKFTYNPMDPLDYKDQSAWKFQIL
# How it was run: as §1
# ETV1 = ETV1 (Homo sapiens, UniProt P50549 1-477); details: protein: recombinant; tags: N-terminal GST; dsDNA, one strand shown
# Sequence of ETV1 (P50549 whole entry): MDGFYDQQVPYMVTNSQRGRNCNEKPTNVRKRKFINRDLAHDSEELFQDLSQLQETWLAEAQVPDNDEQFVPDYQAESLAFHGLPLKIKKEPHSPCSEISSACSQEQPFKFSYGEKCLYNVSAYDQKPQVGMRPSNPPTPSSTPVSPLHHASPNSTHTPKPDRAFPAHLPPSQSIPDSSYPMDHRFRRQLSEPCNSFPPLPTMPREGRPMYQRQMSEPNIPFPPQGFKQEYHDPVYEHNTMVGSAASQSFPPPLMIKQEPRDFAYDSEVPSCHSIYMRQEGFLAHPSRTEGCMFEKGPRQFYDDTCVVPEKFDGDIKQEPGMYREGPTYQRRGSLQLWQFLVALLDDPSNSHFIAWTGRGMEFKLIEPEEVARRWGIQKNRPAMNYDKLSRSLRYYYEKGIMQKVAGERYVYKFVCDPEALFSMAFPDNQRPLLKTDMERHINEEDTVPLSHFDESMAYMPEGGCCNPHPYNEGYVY
# How it was run: as §1
sequence,measurement,setting,value
CCCTTT,binding signal,FLI1,"1.47 fold enrichment (6-mer frequency, TF over GST control)"
same,binding signal,ELK1,"1.36 fold enrichment (6-mer frequency, TF over GST control)"
same,binding signal,GABPA,"1.51 fold enrichment (6-mer frequency, TF over GST control)"
same,binding signal,ERG,"1.45 fold enrichment (6-mer frequency, TF over GST control)"
same,binding signal,ELF1,"1.36 fold enrichment (6-mer frequency, TF over GST control)"
same,binding signal,EHF,"1.35 fold enrichment (6-mer frequency, TF over GST control)"
same,binding signal,SPI1,"1.96 fold enrichment (6-mer frequency, TF over GST control)"
same,binding signal,SPIB,"1.49 fold enrichment (6-mer frequency, TF over GST control)"
same,binding signal,ELK3,"1.43 fold enrichment (6-mer frequency, TF over GST control)"
same,binding signal,FEV,"1.46 fold enrichment (6-mer frequency, TF over GST control)"
same,binding signal,ETV5,"1.45 fold enrichment (6-mer frequency, TF over GST control)"
same,binding signal,HSF1,"1.25 fold enrichment (6-mer frequency, TF over GST control)"
same,binding signal,SPIC,"1.34 fold enrichment (6-mer frequency, TF over GST control)"
same,binding signal,ELF4,"1.49 fold enrichment (6-mer frequency, TF over GST control)"
same,binding signal,ELK4,"1.34 fold enrichment (6-mer frequency, TF over GST control)"
same,binding signal,ETV2,"1.33 fold enrichment (6-mer frequency, TF over GST control)"
same,binding signal,ELF3,"1.68 fold enrichment (6-mer frequency, TF over GST control)"
same,binding signal,CRX,"1.35 fold enrichment (6-mer frequency, TF over GST control)"
same,binding signal,ETV1,"1.4 fold enrichment (6-mer frequency, TF over GST control)"
